A short description of assay [1]: p53 stabilisation in HPV-positive human cells, imaging, p53-positive nuclei imaging, 24 h, 48 h (AID 1508601). Conditions: 24/48 h.
Assay [2] addresses Cellular tumor antigen p53 (Homo sapiens) (UniProt P04637). The assay is described as above. As to conditions: 24/48 h, stronger effect = higher value.
Setting [3] is: measured here: cell number at 24 h, Library stock concentration: 3.33 mM.
Setting [4] is: measured here: cell number at 48 h, Library stock concentration: 3.33 mM.
Where [5] appears, read: Library stock concentration: 3.33 mM.
The mark [6] stands for this setting: measured here: p53 positive nuclei at 24 h, Library stock concentration: 3.33 mM.
Where [7] appears, read: measured here: cell number at 24 h, Library stock concentration: 10 mM.
Setting [8] is: measured here: cell number at 48 h, Library stock concentration: 10 mM.
Where [9] appears, read: Library stock concentration: 10 mM.
[10] abbreviates: measured here: p53 positive nuclei at 24 h, Library stock concentration: 10 mM.
Setting [11] is: measured here: cell number at 24 h, concentration not given here.
Where [12] appears, read: measured here: cell number at 48 h, concentration not given here.
The mark [13] stands for this setting: measured here: p53 positive nuclei at 24 h, concentration not given here.
Setting [14] is: measured here: cell number at 24 h, Library stock concentration: 80 uM.
Where [15] appears, read: measured here: cell number at 24 h, Library stock concentration: 400 uM.
The mark [16] stands for this setting: measured here: cell number at 24 h, Library stock concentration: 2 mM.
Where [17] appears, read: measured here: cell number at 48 h, Library stock concentration: 80 uM.
[18] abbreviates: measured here: cell number at 48 h, Library stock concentration: 400 uM.
The mark [19] stands for this setting: measured here: cell number at 48 h, Library stock concentration: 2 mM.
[20] abbreviates: Library stock concentration: 80 uM.
[21] abbreviates: Library stock concentration: 400 uM.
Where [22] appears, read: Library stock concentration: 2 mM.
Where [23] appears, read: measured here: p53 positive nuclei at 24 h, Library stock concentration: 80 uM.
Setting [24] is: measured here: p53 positive nuclei at 24 h, Library stock concentration: 400 uM.
Where [25] appears, read: measured here: p53 positive nuclei at 24 h, Library stock concentration: 2 mM.

The values below come from PubChem BioAssay AID1508601 (ICCB-Longwood Screening Facility, Harvard Medical School, 2020).

Out of some 5,700 compounds screened, about 85 (1%) were called active. No stated cut-off is given here; in the data, active means p53-positive nuclei above about 36% (passing the limit was not always enough); inactive means the rest. For the sample, actives were picked, then their nearest neighbours and some compounds at random.

Chain of Cellular tumor antigen p53 (Homo sapiens) (P04637 whole entry, looked up): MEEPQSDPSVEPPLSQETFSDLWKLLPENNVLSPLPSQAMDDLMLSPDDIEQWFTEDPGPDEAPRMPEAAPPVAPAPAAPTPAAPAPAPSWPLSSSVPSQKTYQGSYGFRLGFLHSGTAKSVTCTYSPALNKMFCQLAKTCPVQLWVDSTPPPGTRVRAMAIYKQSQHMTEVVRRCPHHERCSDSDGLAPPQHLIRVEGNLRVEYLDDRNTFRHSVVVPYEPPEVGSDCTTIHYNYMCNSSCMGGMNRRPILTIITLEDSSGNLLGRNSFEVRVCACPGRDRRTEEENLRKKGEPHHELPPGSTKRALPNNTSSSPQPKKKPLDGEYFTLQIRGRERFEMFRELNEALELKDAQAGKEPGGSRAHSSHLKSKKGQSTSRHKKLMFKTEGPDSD

As to `CC(C)CC(NC(=O)C(Cc1ccccc1)NC(=O)c1cnccn1)B(O)O` (centres undefined), the nuclei count, normalised in assay [1] (setting [3]) is 47.9%; in assay [1] (setting [4]), 41.9%. The results for the p53-positive nuclei, normalised in assay [2] (setting [5]) and in assay [2] (setting [6]) were 106% (active) and 125%, respectively.
For `CC(=O)NC(CSC(=S)NSc1ccc(SNC(=S)SCC(NC(C)=O)C(=O)O)cc1)C(=O)O` (centres undefined), the nuclei count, normalised in assay [1] (measured here: cell number at 24 h, Library stock concentration: 500 nM) amounted to 115%; in assay [1] (measured here: cell number at 24 h, Library stock concentration: 1.5 uM) it was 108%; in assay [1] (measured here: cell number at 24 h, Library stock concentration: 4.6 uM) it was 110%; in assay [1] (measured here: cell number at 24 h, Library stock concentration: 13.7 uM), 114%; in assay [1] (measured here: cell number at 24 h, Library stock concentration: 41 uM) it was 121%; in assay [1] (measured here: cell number at 24 h, Library stock concentration: 123 uM), 119%. For the same compound, the nuclei count, normalised in assay [1] (measured here: cell number at 24 h, Library stock concentration: 370 uM) is 107%; in assay [1] (measured here: cell number at 24 h, Library stock concentration: 1.111 mM), 105%; in assay [1] (measured here: cell number at 24 h, Library stock concentration: 3.333 mM), 89.8%; in assay [1] (setting [7]), 64.7%; in assay [1] (measured here: cell number at 48 h, Library stock concentration: 500 nM) it was 111%; in assay [1] (measured here: cell number at 48 h, Library stock concentration: 1.5 uM), 111%. The nuclei count, normalised was 109% in assay [1] (measured here: cell number at 48 h, Library stock concentration: 4.6 uM); 109% in assay [1] (measured here: cell number at 48 h, Library stock concentration: 13.7 uM); 108% in assay [1] (measured here: cell number at 48 h, Library stock concentration: 41 uM); 108% in assay [1] (measured here: cell number at 48 h, Library stock concentration: 123 uM); 106% in assay [1] (measured here: cell number at 48 h, Library stock concentration: 370 uM); 105% in assay [1] (measured here: cell number at 48 h, Library stock concentration: 1.111 mM). Moreover, the nuclei count, normalised in assay [1] (measured here: cell number at 48 h, Library stock concentration: 3.333 mM) stood at 95.8%; in assay [1] (setting [8]) it was 68.4%. For the same compound, the p53-positive nuclei, normalised in assay [2] (Library stock concentration: 500 nM) is -0.0484% (inactive); in assay [2] (Library stock concentration: 1.5 uM), -0.0573% (inactive); in assay [2] (Library stock concentration: 4.6 uM), 0.0306% (inactive); in assay [2] (Library stock concentration: 13.7 uM), -0.0501% (inactive); in assay [2] (Library stock concentration: 41 uM), -0.00296% (inactive); in assay [2] (Library stock concentration: 123 uM), -0.123% (inactive). Moreover, the p53-positive nuclei, normalised in assay [2] (Library stock concentration: 370 uM) is -0.0406% (inactive); in assay [2] (Library stock concentration: 1.111 mM), 0.162% (inactive); in assay [2] (Library stock concentration: 3.333 mM), -0.108% (inactive); in assay [2] (setting [9]), 6.19% (inactive); in assay [2] (measured here: p53 positive nuclei at 24 h, Library stock concentration: 500 nM), -0.173%; in assay [2] (measured here: p53 positive nuclei at 24 h, Library stock concentration: 1.5 uM) it was -0.118%. The p53-positive nuclei, normalised was -0.113% in assay [2] (measured here: p53 positive nuclei at 24 h, Library stock concentration: 4.6 uM); -0.173% in assay [2] (measured here: p53 positive nuclei at 24 h, Library stock concentration: 13.7 uM); -0.0102% in assay [2] (measured here: p53 positive nuclei at 24 h, Library stock concentration: 41 uM); -0.173% in assay [2] (measured here: p53 positive nuclei at 24 h, Library stock concentration: 123 uM); -0.0536% in assay [2] (measured here: p53 positive nuclei at 24 h, Library stock concentration: 370 uM); 0.0142% in assay [2] (measured here: p53 positive nuclei at 24 h, Library stock concentration: 1.111 mM). Further, the p53-positive nuclei, normalised in assay [2] (measured here: p53 positive nuclei at 24 h, Library stock concentration: 3.333 mM) is -0.0287%; in assay [2] (setting [10]) it was 16%.
As for `COc1cccc2ccc(-c3ccc(C(=O)N(C)C)cc3)nc12`, the nuclei count, normalised is 97.5% in assay [1] (setting [11]) and 101% in assay [1] (setting [12]). Further, the p53-positive nuclei, normalised in assay [2] (concentration not given here) is 0.00257% (inactive); in assay [2] (setting [13]), 0.1%.
As for `c1ccc(C(OC2CCN(CCCc3nn[nH]n3)CC2)c2ccccc2)cc1`, the nuclei count, normalised stood at 101% in assay [1] (setting [11]) and 102% in assay [1] (setting [12]). Moreover, the p53-positive nuclei, normalised in assay [2] (concentration not given here) was 0.0542% (inactive); in assay [2] (setting [13]) it was 0.308%.
Turning to `COc1cc(OC)cc(-c2ccc3ncc4ccc(=O)n(-c5ccc(N6CCNCC6)c(C(F)(F)F)c5)c4c3c2)c1`, the nuclei count, normalised in assay [1] (setting [14]) turned out to be 106%; in assay [1] (setting [15]), 104%; in assay [1] (setting [16]) it was 101%; in assay [1] (setting [7]) it was 45.6%; in assay [1] (setting [17]), 111%; in assay [1] (setting [18]), 107%. The nuclei count, normalised worked out at 103% in assay [1] (setting [19]) and 30.1% in assay [1] (setting [8]). Further, the p53-positive nuclei, normalised was 0.103% (inactive) in assay [2] (setting [20]); 0.257% (inactive) in assay [2] (setting [21]); -0.11% (inactive) in assay [2] (setting [22]); 10.5% (inactive) in assay [2] (setting [9]); -0.0535% in assay [2] (setting [23]); 0.233% in assay [2] (setting [24]). For the same compound, the values for the p53-positive nuclei, normalised in assay [2] (setting [25]) and in assay [2] (setting [10]) were 0.0288% and 11.7%, respectively.
For the compound `CCC(=O)N1CCN(c2ccc(-n3c(=O)ccc4cnc5ccc(-c6cnc7ccccc7c6)cc5c43)cc2C(F)(F)F)CC1`, the nuclei count, normalised turned out to be 68.5% in assay [1] (setting [14]); 59.7% in assay [1] (setting [15]); 55.8% in assay [1] (setting [16]); 43.7% in assay [1] (setting [7]); 64.8% in assay [1] (setting [17]); 49% in assay [1] (setting [18]). For the same compound, the nuclei count, normalised in assay [1] (setting [19]) was 36.2%; in assay [1] (setting [8]), 21.9%. Besides, the p53-positive nuclei, normalised in assay [2] (setting [20]) is -0.0521% (inactive); in assay [2] (setting [21]), -0.0367% (inactive); in assay [2] (setting [22]), 0.993% (inactive); in assay [2] (setting [9]), 11.8% (inactive); in assay [2] (setting [23]) it was 0.45%; in assay [2] (setting [24]), 0.126%. Also, the figures for the p53-positive nuclei, normalised in assay [2] (setting [25]) and in assay [2] (setting [10]) were 0.287% and 0.768%, respectively.
As for `COc1ccc(-c2ccc3ncc4c(c3c2)n(-c2ccc(N3CCNCC3)c(C(F)(F)F)c2)c(=O)n4C)cn1`, the nuclei count, normalised stood at 74.5% in assay [1] (setting [14]); 49.8% in assay [1] (setting [15]); 37.4% in assay [1] (setting [16]); 46.3% in assay [1] (setting [3]); 49.1% in assay [1] (setting [7]); 70.7% in assay [1] (setting [17]). For the same compound, the nuclei count, normalised in assay [1] (setting [18]) was determined as 39.8%; in assay [1] (setting [19]) it was 21%; in assay [1] (setting [4]) it was 37.9%; in assay [1] (setting [8]) it was 37.2%. Further, the p53-positive nuclei, normalised was 0.085% (inactive) in assay [2] (setting [20]); 22.1% (inactive) in assay [2] (setting [21]); 53.3% (active) in assay [2] (setting [22]); 2.2% (inactive) in assay [2] (setting [5]); -0.138% (inactive) in assay [2] (setting [9]); 0.126% in assay [2] (setting [23]). The p53-positive nuclei, normalised in assay [2] (setting [24]) is 1.06%; in assay [2] (setting [25]), 14.2%; in assay [2] (setting [6]) it was 3.51%; in assay [2] (setting [10]), -0.0446%.
